Results as given in ChEMBL document CHEMBL3988442, “University of Dundee, Small-Polar-MMV Screening Library” (2021).
Hit rate of the full screen: of about 48,000 compounds, about 13,000 (27%) showed an effect of 50% or more. Some of the results follow.

What follows are compounds tested on Wolbachia pipientis (assay: Anti-Wolbachia Cell-Based Screen). Conditions: 5 µM.
Format: functional
Design: scale not given: in the data most compounds retested in dose-response had high values

Structure (SMILES) | Percent Effect [%]
Nc1cnc(-c2cccc3ccnn23)cn1 | -6.103
Cc1cc(CNc2ccc(-c3nc(C4CC4)no3)cn2)no1 | -5.978
CN1CCCN(C(=O)c2cccn2-c2ccc3c(c2)OCCO3)CC1 | 88.31
COc1ccc(-c2csc(-c3cccc(C(=O)O)c3)n2)cc1OC | -12.11
CCCC(=O)NC(Cc1ccc(C)cc1)c1ccccn1 (centres undefined) | -7.589
O=C(NCc1cnc2n1CCN(c1ncc(F)cn1)CC2)C1CCC1 | 15.93
O=C(Cn1cccnc1=O)NC(Cc1cccs1)c1ccccn1 (centres undefined) | -8.701
c1nc2c(c(NCCCn3cncn3)n1)CCN(CC1CCOC1)CC2 (centres undefined) | 11.83
COc1ccc(CNC(Cc2ccsc2)c2ccc(C)cn2)c(OC)c1 (centres undefined) | 101.2
O=C(C1CCC1)N1CCn2c(COc3ncccn3)nnc2C1 | -0.8888
Cc1nc(CN2CCCN(C(=O)CCc3ccco3)CC2)cs1 | 136.5
CN(C)S(=O)(=O)N1CC[C@]2(O)CCN(c3nccs3)C[C@@H]2C1 | -7.348
CC(C)c1cnc(CN2CCCC(c3ccn[nH]3)C2)o1 (centres undefined) | -28.34
COc1cccc(OCC2CCCN(C(=O)CCn3ccnc3)C2)c1 (centres undefined) | -97.21
CCN(CC1CCOC1)C(=O)Nc1ccc(OC)nc1 (centres undefined) | 9.48
O=C(CN1CCCCCC1=O)NCC1CCN(c2ccccc2)C1 (centres undefined) | -4.287
CC(=O)NC[C@]1(O)CCN(C(=O)c2ccc(F)c(Cl)c2)C[C@H]1O | 117.5
O=C(Nc1ccc(Cl)cn1)C1CCCN(CCc2ccncc2)C1 (centres undefined) | -1.04
Cc1cc(C)cc(NS(=O)(=O)c2cc3c(c(C(=O)O)c2)OCCO3)c1 | 6.571
Cc1ncc(CN(C)CC(O)c2ccc(OC(F)(F)F)cc2)s1 (centres undefined) | -20.59
CC(C)c1cc(NC(=O)CN2CCc3c(nc(C(C)C)n3C)C2)on1 | 6.487
CCN(CC(=O)NC(C)C)S(=O)(=O)N1CCCC(C)C1 (centres undefined) | -4.686

Structure (SMILES) | Percent Effect [%]
CNC(=O)[C@@H]1C[C@H](N)CN1Cc1cc2cc(C)cc(C)c2[nH]c1=O | 27.32
CC(C)C(=O)NS(=O)(=O)c1ccc(C#N)cc1C(F)(F)F | 109
c1ccc(N2CCC(NCc3cccc4cn[nH]c34)C2)cc1 (centres undefined) | 2.833
O=c1[nH][nH]cc1-c1ccnc(NCCc2cccc(O)c2)n1 | 135
Cc1ccc(CN(C)C(=O)CN2CCOC(Cn3cncn3)C2)o1 (centres undefined) | -4.818
Brc1ccc(C2(NCc3noc(C4CC4)n3)CCC2)cc1 | 4.263
O=c1cc(N2CCNCC2)cnn1CCCn1cccn1 | 6.31
Cc1n[nH]cc1CNC(C(=O)N1CCCCC1)c1ccccc1 (centres undefined) | 2.279
COCC1CN(Cc2cccnc2OC)Cc2cnn(C)c21 (centres undefined) | -15.02
CC(C(=O)NCCc1cccs1)N1CCC(n2ccnc2)CC1 (centres undefined) | 14.05
Cc1cc(-c2nn(C)c(Cl)c2CN2CC[C@@](O)(C3CCC3)[C@H](C)C2)no1 | 9.361
CN(C)CCN(C)C1CCCN(C(=O)c2ccc(Cn3ccnc3)o2)C1 (centres undefined) | -5.736
Cc1cccc(C(=O)N2CCN(c3ccc(-n4cccc4)nn3)CC2)c1 | 0.6328
CNC(=O)C1CN(C(C)C)CCN1c1nc(C)cc(C)n1 (centres undefined) | 92.65
COc1nn(C)cc1C(=O)N1CCC(c2ccccc2)C1 (centres undefined) | 121.1
C=C(C)COc1ccc(C(=O)NCC2CC(CC)=NO2)cc1 (centres undefined) | 5.055
Cn1nc(CNC(=O)c2ccc3c(c2)OCO3)c2c1CCOC2 | 123.8
N#CCCN(CC1CCCO1)C(=O)c1ccc(C#N)cc1 (centres undefined) | 122.3
c1ccc(C(CNc2ncccn2)N2CCOCC2)nc1 (centres undefined) | -6.458
CN(C)S(=O)(=O)N1CCC(Oc2cccnn2)CC1 | 154.7
c1ccc2sc(NCC3(N4CCOCC4)CCSC3)nc2c1 (centres undefined) | 0.766
Cc1csc(C2CCCN(C(=O)c3cc(Cl)c[nH]3)C2)n1 (centres undefined) | -0.3257

Structure (SMILES) | Percent Effect [%]
COc1ccc(CN(C)c2nccc(-c3cn(C)nc3C)n2)cc1 | -45.72
NC(=O)N1CCCN(CCCSCc2ccccc2)CC1 | -22.93
OC(COCc1ccccc1)CSc1nnc(C2CC2)n1C1CC1 (centres undefined) | 6.526
COc1ccc(NC(=O)C(c2ccc(OC)cc2)N2CCOCC2)cc1 (centres undefined) | 109.2
c1cc(CN2CCCC3(CCN(CC4CCCO4)CC3)C2)n[nH]1 (centres undefined) | 86.72
CCn1c(CN(C)C)nnc1C1CCN(c2nccc(NC)n2)CC1 | -2.442
COc1cccc(OCC2CCCN(C(=O)c3ccc(N)nc3)C2)c1 (centres undefined) | -26.62
Cc1cc(F)c(S(=O)(=O)NCC(C)(C)N)cc1F.Cl | 99.53
CCOCCN1CCN(CCCc2nnnn2-c2ccccc2)CC1 | -8.911
Cc1nc(O)ccc1C(=O)N1CCCC1c1nc(-c2ccccc2)n[nH]1 (centres undefined) | -6.533
CCOc1cc(C)nc(N2CCN(C(=O)c3cc(Cl)c[nH]3)CC2)n1 | 4.417
CC(=O)N1CCC2(CC1)C(=O)N(C)c1c(F)cccc12 | 2.868
CCn1cc(C(=O)N2CCCC(c3noc(C)n3)C2)cn1 (centres undefined) | 122
CCn1nc(C(C)C)cc1C(=O)NCc1nc2ccc(OC)cc2[nH]1 | 5.154
CCc1cnc(NCC(c2ccncc2)N2CCOCC2)nc1 (centres undefined) | -11.49
O=C(Cc1ccc(F)c(F)c1)NC1COc2ccccc2C1=O (centres undefined) | -17.04
CC(=O)Nc1nc(C2CCN(C(=O)C3CCC3)CC2)cs1 | 103.4
OCc1cc(C2CCCN2c2ncccn2)n[nH]1 (centres undefined) | 112
CN(Cc1ccncn1)c1nccc(CCC(F)(F)F)n1 | 2.558
O=C(CCC1CCN(Cc2ccncc2)CC1)Nc1ccccc1Cl | -2.559
O=C(c1cscn1)N1CCC2(CCN(Cc3nccs3)CC2)CC1 | -43.87
CN(C)[C@@H]1CCN(c2ncccn2)[C@H]1Cc1ccccc1 | -9.311

Structure (SMILES) | Percent Effect [%]
c1cc(CNCc2ccnc(N3CCCC3)c2)c2c(c1)OCO2 | -29.77
CN1CCN(c2ccc3ccc(C(=O)N4CCCO4)cn23)CC1.O=C(O)C(F)(F)F | 0.4274
CC(C)CC(CCO)CNC(=O)N1CCOC2(CCCC2)C1 (centres undefined) | 9.888
Cc1nc(-c2cccc(C(=O)N(C)CC(C)O)c2)cs1 (centres undefined) | -6.133
Cn1nc(CNC(=O)CC#N)c2c1CN(C(N)=O)CC2 | 9.409
O=C(c1ccc2c(c1)OCO2)N1C[C@@H](CN2CCCCC2)[C@@H](CO)C1 | -23.85
O=S(=O)(Nc1nccs1)c1cc(Cl)cc2c1OCC2 | -24.06
Cc1ccc2cc(C(=O)N3CCCCC3c3nc[nH]n3)ccc2n1 (centres undefined) | -6.785
O=C1CO[C@H](c2ccc(NS(=O)(=O)c3ccccc3)cc2)[C@@H](CO)N1 | -4.896
COc1nn(C)c2c1CCCN(C(=O)c1cnccn1)C2 | 102.6
CC(C)n1ccnc1CN1CCCN(C(=O)CC2C=CCC2)CC1 (centres undefined) | 11
CCC[C@@H]1CN(S(=O)(=O)c2ccc(OC)c(OC)c2)C[C@H]1NC(C)=O | -5.851
CCCS(=O)(=O)N1CCc2nc(N3CCOCC3)nc(N(C)C)c2C1 | 5.75
Cc1ccc(CN2CC[C@H]3CO[C@H](CN(C)C)[C@H]3C2)o1 | -4.083
CCC(C)N(Cc1sccc1C)C(=O)c1cnc[nH]1 (centres undefined) | 112.1
COc1ccc(CCC(=O)Nc2cccnc2N2CCCC2)cc1Br | 3.443
Cc1nc(C)n(CC2CCCN(CCc3ccccc3)C2)n1 (centres undefined) | 91.53
CN(C)S(=O)(=O)c1ccc(CN2CCC(C(N)=O)CC2)o1 | -3.214
COc1c(C2CCCN2C(=O)c2sc(C)nc2C)c(C)nn1C (centres undefined) | 94.35
CC(NC(=O)NCCCN1CCCC1=O)c1ccc(Cl)s1 (centres undefined) | 5.893
NC(=O)N1CCCC(C(=O)NCCOc2ccc(F)c(F)c2)C1 (centres undefined) | -0.02905
CC(C)CC(=O)N(C)Cc1nc(C(F)(F)F)cs1 | 105.6

Structure (SMILES) | Percent Effect [%]
Cc1cc2n(n1)CC(CNC1CCN(Cc3ccncc3)CC1)CN2 (centres undefined) | 3.296
c1ccc(-c2nnn3c2COC(CNCc2ccccn2)C3)cc1 (centres undefined) | -8.365
CN1CCc2ncc(CNc3cc(N(C)C)ncn3)n2CC1.O=C(O)C(F)(F)F | -9.651
O=C(C1CCCC1)N1CCCC(c2nc(O)cc(-c3ccncc3)n2)C1 (centres undefined) | 85.76
CC(C)(C)CC(=O)N1CC[C@H]2CC(=O)N(CCc3c[nH]cn3)CC[C@H]2C1 | -18.99
O=C1CC2(CCN(C(=O)C3CCCCC3)C2)Nc2ccccc2N1 (centres undefined) | 102.3
Cc1ccc(CNC(=O)N2CCN(C(C)c3cccnc3)CC2)cn1 (centres undefined) | -10.7
O=C(COc1ccc2c(c1)CCC2)N1CCOCC1c1ncon1 (centres undefined) | -4.669
CC(C)(C)CN1CC(COc2ccccc2)Oc2ccncc2S1(=O)=O (centres undefined) | 80.37
COc1cccc(-c2ccc(CNC(=O)c3ccc(=O)n(C)c3)cc2)c1 | 0.1145
c1ccc(NCc2ccsc2)c(Cn2cncn2)c1 | 3.372
O=C(O)C(F)(F)F.O=C(O)C(F)(F)F.c1cnc(N2CCOCC3(CCCN(CC4CCOCC4)C3)C2)nc1 (centres undefined) | -3.791
Cc1ccccc1-c1cc(NC(=O)NC2CC2)n(CCO)n1 | -65.06
CC(C)n1nc(CN2CCCC2=O)c2c1CN(C(=O)c1ccc[nH]1)C2 | 104.5
Cc1nccn1-c1cc(CNC(=O)CCNC(=O)C2CCCC2)ccn1 | 5.543
COCCOc1ccc(NC(=O)N2CCCC2c2cccs2)cn1 (centres undefined) | -5.356
CCOc1c(OC)cc(/C=C/c2ncc(C(=O)NC)s2)cc1OC | -0.7468
Cc1cc(C(=O)N(C)CCCn2cccn2)nc(N)n1 | 99.09
C=Cc1ccc(CN2CCCC3(CNC(=O)c4ccccc4O3)C2)cc1 (centres undefined) | 88.72
CSC(C)C(=O)N1CCN(CC(C)(C)O)CC1 (centres undefined) | -3.379
CS(=O)(=O)N1CCC2(CC1)CN(CCn1cccn1)C(=O)CO2 | -11.65
